Only some compounds are listed: those with a hit (about 12% of all), similar ones and a draw of the others.
G9a block = inhibitors of human histone lysine methyltransferase G9a; AID 504332; Potency, µM (doses to about 102 µM), actives largely listed as inhibitors; hit rate 8.8% among 350,000; G9a H3K9 monomethylation, AlphaScreen, 2 h; further: nearly all actives have a fitted effect of over 75% in size
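Enzyme 20 nM + cpd, 15 min RT; add b-H3K9 pep 500 nM / SAM 20 uM; 2 h RT; anti-H3K9me1 Ab 0.5 ug/mL + SA donor / anti-rabbit acceptor beads 20 ug/mL each, 10 min; AlphaScreen read.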
BAZ2B block = blocks human BAZ2B; Q9UIF8; AlphaScreen BAZ2B-H3K14Ac peptide displacement; Potency, µM (top dose mostly 114 µM), hits mostly inhibitors; hit rate 4.4% among 360,000; further: nearly all actives have a fitted effect of over 60% in size
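Complex of BAZ2B and biotin-H3K14Ac (50 nM apiece) forms over 30 min at RT, then faces library compounds up to 110 uM for another 30 min; AlphaScreen beads added, 20 min dark incubation, luminescence read.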
JMJD2A Tudor inh = inhibitors of human JMJD2A Tudor domain; O75164; AlphaScreen JMJD2A-Tudor / H3K4me3 peptide binding; Potency, µM (doses to about 114 µM), hits mostly inhibitors; hit rate 4.4% among 390,000; AID 504339; further: nearly all actives have a fitted effect of over 50% in size
HP1b binding inh = blocks HP1-beta chromodomain binding to methylated histone tails; Potency, µM (highest dose often 114 µM), usual class: inhibitors; hit rate 0.56% among 390,000; P83916; AlphaScreen HP1-beta / biotin-H3K9me3 peptide binding; further: nearly all actives have a fitted effect of over 70% in size
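Compound inhibition of the preformed complex between 50 nM HP1-beta and 50 nM biotinylated H3K9me3 peptide was read by AlphaScreen. Buffer was PBS pH 7.4 with 0.01% Tween-20. Incubations ran 30 min at room temperature, with 10 ug/mL donor/acceptor beads.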
Sfp PPTase inh = blocks B. subtilis Sfp PPTase activity; Q9F4F7; Biochemical Sfp PPTase activity, qHTS; Potency, µM, actives largely listed as inhibitors; hit rate 3.5% among 310,000; AID 1490;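 further: the enzyme is Sfp with the accession as filed and its product quenches rhodamine fluorescence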
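Fluorescence-quenching assay with 15 nM Sfp, 5 uM rhodamine-CoA and 12.5 uM BHQ-2-labelled ybbR peptide in pH 7.6 Hepes/MgCl2 buffer. Enzyme was pre-incubated with compound for 15 min at room temperature. Rate was taken from the 30-min fluorescence change (525/598 nm).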
Large screens that a line does not name were inactive; ! = not active in a repeat. The call rests on the fitted dose curve; in most records, active means well fitted curve in the direction sought with a large enough effect; inconclusive means small, poorly fitted or top-dose-only effect, or another doubt; inactive means no such curve, though single readings can be large; an effect the other way counts as inactive or inconclusive.

Nc1ccccc1C#Cc1cnccn1	none (no result: G9a block, BAZ2B block, Sfp PPTase inh)
Cc1oc(C(=O)O)cc1CSCc1cc(C(=O)O)c(C)o1	G9a block 14µM, JMJD2A Tudor inh 89µM, Sfp PPTase inh 20µM
Cc1cc(C(F)(F)F)nn1Cc1n[nH]c(=S)n1-c1cccc(Cl)c1	G9a block 25µM, JMJD2A Tudor inh inconclusive
CCc1cccc(C)c1NC(=O)Cn1c(=O)n(-c2ccc(C)cc2)c(=O)c2c1cnn2C	none (no result: Sfp PPTase inh)
CCCCCCCn1c(=N)n(CC(O)c2ccco2)c2ccccc21 (stereo unspecified)	G9a block 79µM
Cc1cccc(NC(=O)c2ccccc2NC(=O)c2ccco2)c1	G9a block 40µM, BAZ2B block inconclusive, Sfp PPTase inh inconclusive
CSc1ccccc1NC(=O)Cn1nc([N+](=O)[O-])cc1C	G9a block 28µM, Sfp PPTase inh 56µM
CCCCS/C(=C(/C#N)C(N)=O)c1cc2c([nH]1)CCCC2	G9a block 20µM, BAZ2B block 40µM, JMJD2A Tudor inh 45µM, HP1b binding inh inconclusive, Sfp PPTase inh inconclusive
Cc1ccc(Cl)cc1NC1=C/C(=N\S(=O)(=O)c2cccs2)c2ccccc2C1=O	G9a block 8.9µM, BAZ2B block 10µM, JMJD2A Tudor inh 2.8µM, HP1b binding inh 4µM!
O=C(CSc1nnnn1-c1ccc(F)cc1)NC1CCCCC1	JMJD2A Tudor inh 79µM, HP1b binding inh inconclusive
Cc1cc(C)cc(NC(=O)CSc2nc(-c3ccccc3)c3cc(F)ccc3n2)c1	none (no result: Sfp PPTase inh)
CCCn1c(-c2ccc(F)cc2)nc2c(NC(C)CCCN(CC)CC)nc(C)nc21 (stereo unspecified)	none (no result: G9a block, BAZ2B block, JMJD2A Tudor inh, HP1b binding inh)
COc1ccc(Cn2ccc3nc(C)c(C(=O)N4CCN(c5ccccc5OC)CC4)cc3c2=O)cc1	none (no result: Sfp PPTase inh)
Cc1ccc2c(CC(=O)Nc3cccc(C(F)(F)F)c3)coc2c1	none (no result: Sfp PPTase inh)
CCn1c(=S)[nH]c2sc3c(c2c1=O)CCCC3	none (no result: G9a block)
CN(Cc1ccco1)c1ccnc(-c2ccoc2)n1	Sfp PPTase inh 50µM (no result: G9a block, BAZ2B block, JMJD2A Tudor inh, HP1b binding inh)
O=C(CC1C(=O)CCCC1=O)c1ccccc1	G9a block 45µM, Sfp PPTase inh inconclusive
CC(C)CC(OC(=O)c1nsc(Cl)c1Cl)C(=O)NC1CCCC1 (stereo unspecified)	G9a block inconclusive
CC[C@@]1(C(=O)OC)N[C@H](CN(C)C(=O)C2CCCCC2)[C@@H]2C(=O)N(Cc3ccccc3)C(=O)[C@@H]21	none (no result: G9a block, BAZ2B block, Sfp PPTase inh)
CCOC(=O)CCCCC(=O)c1[nH]c(=O)[nH]c1CSc1nc(C)cc(=O)[nH]1	G9a block inconclusive, BAZ2B block 50.1µM, JMJD2A Tudor inh inconclusive
CNC(=S)N/N=C/c1cc(Br)cc(Br)c1O	BAZ2B block 3.2µM, JMJD2A Tudor inh 32µM, HP1b binding inh inconclusive
CC(C)c1nccn1S(=O)(=O)c1cc(Cl)ccc1Cl	none
CCC(C)(C)C1CCC(NC(=O)N2CCN(c3ccccc3O)CC2)CC1 (stereo unspecified)	JMJD2A Tudor inh 79.4µM
CCCCCc1ccc(OCCOCCn2c[n+](C)c3ccccc32)c(CCCCC)c1	JMJD2A Tudor inh inconclusive, Sfp PPTase inh 50µM
CCc1cccc(C)c1NC(=O)Cn1ncc2c3ccccc3n(Cc3ccccc3)c2c1=O	none (no result: Sfp PPTase inh)
CC(=O)c1cccc(S(=O)(=O)NC2CCSc3ccccc32)c1 (stereo unspecified)	G9a block 28.2µM, JMJD2A Tudor inh inconclusive
CS(=O)(=O)N1CCc2cc(-c3csc(NC(=O)Cc4cccs4)n3)ccc21	none
C[n+]1ccccc1N1CCN(c2ccccc2Cl)CC1	G9a block 3.98µM, JMJD2A Tudor inh 79.4µM
NC(=O)c1ccc2[nH]ccc2c1	none (no result: BAZ2B block, JMJD2A Tudor inh, HP1b binding inh, Sfp PPTase inh)
O=C(Cn1cnc([N+](=O)[O-])n1)N/N=C/c1cccc2ccccc12	G9a block 45µM
CCC(=S)/C=C1\Sc2ccccc2N1CCCS(=O)(=O)O	BAZ2B block inconclusive, JMJD2A Tudor inh 28.2µM, HP1b binding inh inconclusive (no result: G9a block)
O=C(O)c1sc2cccc(Cl)c2c1Cl	none (no result: G9a block)
COc1ccc(C(=O)NCC(c2ccco2)N2CCc3ccccc32)c(OC)c1 (stereo unspecified)	BAZ2B block inconclusive (no result: Sfp PPTase inh)
Cc1nnc(C)n1/N=C/c1c(O)ccc2ccccc12	BAZ2B block inconclusive, JMJD2A Tudor inh 8.9µM
CCc1ccccc1NC(=O)c1cc2nc(-c3ccc(OC)c(OC)c3)cc(C(F)(F)F)n2n1	none (no result: Sfp PPTase inh)
C/C(=N\Nc1nncc2ccccc12)c1ccc(OCC(=O)N(C)C)cc1	G9a block 44.7µM, BAZ2B block inconclusive, Sfp PPTase inh 50.1µM
CC(c1ccccc1)N1CCn2c(nc3cc(NC(=O)NC4CCCCC4)ccc32)C1 (stereo unspecified)	G9a block 35µM
Cn1cnnc1SCC(=O)N1N=C2/C(=C/c3ccco3)CCCC2C1c1ccco1 (stereo unspecified)	BAZ2B block 56µM (no result: G9a block)
CSc1ccc(CCNC(=O)c2c(C)oc3ncn(C)c(=O)c23)cc1	none (no result: Sfp PPTase inh)
CCC(=O)NC(c1cccc([N+](=O)[O-])c1)c1c(O)ccc2ccccc12 (stereo unspecified)	none
CCOc1c(Br)cc(C(N)=O)cc1OC	JMJD2A Tudor inh 56µM
CCC(=O)N1CCc2cc(Br)cc(S(=O)(=O)CCC(=O)NCc3cccc(OC)c3)c21	none (no result: Sfp PPTase inh)
COc1cccc(N2CCN(C(=O)c3cc4c(=O)n(Cc5cccs5)ccc4nc3C)CC2)c1	JMJD2A Tudor inh inconclusive (no result: Sfp PPTase inh)
COc1ccc(S(=O)(=O)NCCc2nnc3ccc(SCC(=O)Nc4cc(C)cc(C)c4)nn23)cc1	none (no result: Sfp PPTase inh)
Cc1cc(C(=O)N/N=C2\CC(=O)c3ccccc32)c(C)n1-c1ccc(F)cc1	G9a block 50µM, BAZ2B block 40µM
Cc1c(C(=O)O)cccc1-c1ccc(/C=C2/NC(=O)N(c3ccccc3)C2=O)o1	G9a block inconclusive
COc1ccc(-n2nc(C(=O)NCC(=O)NCCCN3CCC(C)CC3)c3ccccc3c2=O)cc1Cl	none
COc1ccc(C)cc1Nc1nc2c(S(=O)(=O)c3cc(C)ccc3C)nnn2c2ccsc12	none (no result: Sfp PPTase inh)
CN(C)c1ccc(C(=O)NCC2CCCO2)cc1 (stereo unspecified)	G9a block inconclusive
Cc1cc(C)c(S(=O)(=O)N2CCOC2CNC(=O)C(=O)NCCCn2ccnc2)c(C)c1 (stereo unspecified)	BAZ2B block 13µM, JMJD2A Tudor inh 50µM (no result: G9a block)
CCn1c(C)cc(/C=C2/NC(=O)N(Cc3ccccc3F)C2=O)c1C	JMJD2A Tudor inh inconclusive
NCCOc1ccccc1OCCN	none
